# Values quoted from earlier work, collected in PubChem BioAssay AID977610.
# Among all 3,600 compounds or so, about 3,600 (100%) were called active. Cut-off not given; nearly all actives show Ki up to about 18000 µM. So high a share suggests a set chosen from earlier hits. Some of the results follow.
# Test: PubChem AID 977610
# Details: PDB protein-ligand complexes, literature Ki
smiles,measurement,setting,value
CCCCCC[C@H]([C@H](C)O)n1cnc2c(N)ncnc21,Ki,"protein: Bos taurus Adenosine deaminase (ADA), PDB entry 2z7g",0.00113 µM (active)
COC(=O)N[C@H](C(=O)NN(CCC[C@@]1(O)Cc2ccc(cc2)C/C=C\CNC(=O)[C@H](C(C)C)NC1=O)Cc1ccc(-c2ccncc2)cc1)C(C)(C)C,Ki,"protein: HIV-1 protease, PDB entry 4cps",0.0054 µM (active)
COC(=O)N[C@H](C(=O)NN(CCC[C@@]1(O)Cc2ccc(cc2)C/C=C\CNC(=O)[C@H](C(C)C)NC1=O)Cc1ccc(-c2cccnc2)cc1)C(C)(C)C,Ki,"protein: HIV-1 protease, PDB entry 4cpt",0.02 µM (active)
COC(=O)N[C@H](C(=O)NN(CCC[C@@]1(O)Cc2ccc(cc2)C/C=C\CNC(=O)[C@H](C(C)C)NC1=O)Cc1ccc([C@H]2C=CCS2)cc1)C(C)(C)C,Ki,"protein: HIV-1 protease, PDB entry 4cpx",0.017 µM (active)
CC(C)c1ccc(CCC(=O)N[C@@H]2O[C@H](CO)[C@@H](O)[C@H](O)[C@H]2O)cc1,Ki,"protein: Glycogen phosphorylase, muscle form, PDB entry 4mic",4.98 µM (active)
CC(C)c1ccc(C[C@@H](C)C(=O)N[C@@H]2O[C@H](CO)[C@@H](O)[C@H](O)[C@H]2O)cc1,Ki,"protein: Glycogen phosphorylase, muscle form, PDB entry 4mi3",75.3 µM (active)
O=C(CCc1ccc(-c2ccccc2)cc1)N[C@@H]1O[C@H](CO)[C@@H](O)[C@H](O)[C@H]1O,Ki,"protein: Glycogen phosphorylase, muscle form, PDB entry 4mhs",5.14 µM (active)
Cc1ccc(C(=O)NC(=O)N[C@@H]2O[C@H](CO)[C@@H](O)[C@H](O)[C@H]2O)cc1,Ki,"protein: Oryctolagus cuniculus Glycogen Phosphorylase, PDB entry 2qlm",2.3 µM (active)
CC[B]O,Ki,"protein: pure Acyl-homoserine lactone acylase PvdQ, PDB entry 4wks",2000 µM (active)
Cc1nn(C)cc1-c1ccn[nH]1,Ki,"protein: Catechol O-methyltransferase COMT, PDB entry 4p58",25 µM (active)
CC(C)S[C@@H]1O[C@H](CO)[C@H](O)[C@H](O)[C@H]1O,Ki,"protein: Putative lipoprotein BT2192, PDB entry 4oue",500 µM (active)
NCC1CCC(C(=O)N[C@@H](Cc2ccccc2)c2ncc(-c3ccc(C(N)=O)cc3)[nH]2)CC1 (stereo partly specified),Ki,"protein: Coagulation factor XI FXIa, PDB entry 4ty6",0.03 µM (active)
NCC1CCC(C(=O)N[C@@H](Cc2ccccc2)c2nc(-c3ccc4c(N)n[nH]c4c3)c(Cl)[nH]2)CC1 (stereo partly specified),Ki,"protein: Coagulation factor XI FXIa, PDB entry 4ty7",0.0003 µM (active)
N#CCC(=O)N1CCC[C@@H](n2[nH]nc3cnc4nccc4c32)C1,Ki,"protein: Tyrosine-protein kinase JAK1, PDB entry 4i5c",0.0015 µM (active)
O=C(O)C(=O)Nc1ccc(C[C@@H](c2nc3ccccc3o2)S(=O)(=O)Nc2ccc(F)cc2)cc1,Ki,"protein: Tyrosine-protein phosphatase non-receptor type 1, PDB entry 4i8n",35 µM (active)
O=c1[nH]c(=O)n([C@@H]2O[C@H](CO)[C@@H](O)[C@H](O)[C@H]2O)cc1I,Ki,"protein: Glycogen phosphorylase, muscle form, PDB entry 3t3h",1.94 µM (active)
O=c1[nH]c(=O)n([C@@H]2O[C@H](CO)[C@@H](O)[C@H](O)[C@H]2O)cc1C(F)(F)F,Ki,"protein: Glycogen phosphorylase, muscle form, PDB entry 3t3i",17 µM (active)
O=c1[nH]c(=O)n([C@@H]2O[C@H](CO)[C@@H](O)[C@H](O)[C@H]2O)cc1Cl,Ki,"protein: Glycogen phosphorylase, muscle form, PDB entry 3t3e",1.02 µM (active)
O=c1[nH]c(=O)n([C@@H]2O[C@H](CO)[C@@H](O)[C@H](O)[C@H]2O)cc1Br,Ki,"protein: Glycogen phosphorylase, muscle form, PDB entry 3t3g",3.27 µM (active)
OC[C@@H]1[C@@H](O)[C@H](O)[C@@H](O)[C@@H]1NCC1CCCCC1,Ki,"protein: Raucaffricine Glucosidase, PDB entry 3zj6",0.22 µM (active)
COCCCC[C@@H](NOCCN)c1ccc(C(F)(F)F)cc1,Ki,"protein: Transporter(delta13 mutant), PDB entry 4mm9",2.07 µM (active)
O=[N+]([O-])c1ccccc1S[C@@H]1O[C@H](CO)[C@H](O)[C@H](O)[C@H]1O,Ki,"protein: Putative lipoprotein BT2192, PDB entry 4ozo",147 µM (active)
COc1cc2c(c(OC)c1)[C@@H]1[C@H]3CCC[C@@H](C(=O)N1CC2)N3C(=O)C(=O)c1cc(OC)c(OC)c(OC)c1,Ki,"protein: Peptidyl-prolyl cis-trans isomerase FKBP5 (A19T mutation), PDB entry 4jfi",18.1 µM (active)
COc1cc(Cc2cnc(N)nc2N)cc(/C=C/C(=O)N2N=Cc3ccccc3[C@@H]2C(C)C)c1OC,Ki,"protein: Dihydrofolate reductase, PDB entry 4ele",0.0132 µM (active)
COc1cc(Cc2cnc(N)nc2N)cc(/C=C/C(=O)N2NCc3ccccc3[C@H]2CC(C)C)c1OC,Ki,"protein: Dihydrofolate reductase, PDB entry 4elh",0.0082 µM (active)
COc1cc(Cc2cnc(N)nc2N)cc(/C=C/C(=O)N2NCc3ccccc3[C@@H]2c2ccccc2)c1OC,Ki,"protein: Dihydrofolate reductase, PDB entry 4elb",0.005 µM (active)
COc1cc(Cc2cnc(N)nc2N)cc(/C=C/C(=O)N2NCc3ccccc3[C@@H]2CC(C)C)c1OC,Ki,"protein: Dihydrofolate reductase, PDB entry 4elg",0.0069 µM (active)
COc1cc(Cc2cnc(N)nc2N)cc(/C=C/C(=O)N2NCc3ccccc3[C@@H]2CCC(F)(F)F)c1OC,Ki,"protein: Dihydrofolate reductase, PDB entry 4elf",0.0094 µM (active)
CCCCCCCCCCCCCB(O)O,Ki,"protein: Acyl-homoserine lactone acylase PvdQ subunit beta, PDB entry 4m1j",0.0002 µM (active)
Cc1cc(N)ccc1O,Ki,"protein: PDE10A2, PDB entry 4llp",16 µM (active)
O=C(O)c1ccccc1C(=O)NCc1c(Cl)cccc1Sc1ccc(Cl)cc1Cl,Ki,"protein: Dehydrosqualene synthase, PDB entry 3tfp",0.34 µM (active)
